Assays:
Test in all cases: PBM binding z-score (relative to random genomic background probes); higher = stronger binding; sequences stand for … in GC…GCGATTGACAGCGTAGAATGAAGG
[1] = system: RARb homodimer (NR concentration 270 nM)
Summary of the method: (§1)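 Random background probes are the reference for binding z-scores. These scores derive from regression-normalized fluorescence on custom Agilent 4×180K protein-binding microarrays incubated 1 h with ligand-free nuclear receptor dimers. Binding was detected with antibodies against each partner (one per run).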

[2] = system: RARg:RXRa (NR concentration 270 nM, RXRa partner concentration 90 nM)
Summary of the method: as §1

[3] = system: RARg homodimer (NR concentration 270 nM)
Summary of the method: as §1

[4] = system: RXRa DBDmut IVT, anti-RXR (DBD mutation: RXRa K156A/R161A, NR concentration 90 nM)
Summary of the method: as §1

[5] = system: RXRa homodimer (NR concentration 180 nM)
Summary of the method: as §1

[6] = system: THRa:RXRa (NR concentration 90 nM, RXRa partner concentration 90 nM)
Summary of the method: as §1

[7] = system: THRa homodimer (NR concentration 90 nM)
Summary of the method: as §1

[8] = system: VDR homodimer (NR concentration 270 nM)
Summary of the method: as §1

Sequence | PBM binding z-score [1] | PBM binding z-score [2] | PBM binding z-score [3] | PBM binding z-score [4] | PBM binding z-score [5] | PBM binding z-score [6] | PBM binding z-score [7] | PBM binding z-score [8]
ACTTACGGGTCAACGAGGTTAAAGCACGCGTATA | 3.82 | 5.73 | 5.18 | 2.51 | 6.72 | 4.25 | 1.17 | 3.67
AGAACGAGGGCATTGAGTTGATAGCACGGGTGGC | 1.01 | 1.11 | 1.39 | 3.13 | 1.04 | 1.14 | -0.127 | 5.15
TCGAGTAGGTTACCACTGGGGCATTCAGCTTTCT | 0.339 | 0.939 | 0.436 | 0.044 | 0.129 | 0.242 | -0.96 | -0.613
TCATATAGGTAAAAGGTGAAATTCGGTGTGGTAA | 1.8 | 1.8 | 0.738 | 1.92 | 3.04 | 1.77 | 0.523 | 0.37
CCGACTGGGCCAGAAAGGTTACCATACCATCCGG | 1.97 | 1.28 | 0.921 | -0.772 | 1.58 | 1.04 | -0.354 | 0.0109
CAAACTAGGTCACCTGAAGGTCAAAGTCCGCATG | 5.57 | 8.05 | 7.61 | 2.29 | 6.63 | 4.16 | 2.96 | 3.86
GCCTGTAGATCAAGGTTAAGAAAGACTAAGCTAA | 0.243 | 0.329 | 0.0689 | 0.0892 | 0.822 | 1.14 | -0.419 | -0.568
TTACCAAGGTGAAAGGACGTTGATGCACGCCTTG | 0.523 | 0.792 | 0.651 | -0.0859 | 0.819 | 1.36 | 0.386 | -0.00942
GCTCGGAGGACAAGGTCAGAGCATTGTCCGTAGA | 3.1 | 3.37 | 3.72 | 0.0327 | 2.61 | 2.87 | 1.51 | 0.838
AAAACGAGGGCAATGAGTTGATAGCACGGGTGGC | 1.2 | 1.23 | 1.6 | 2.07 | 1.13 | 1.31 | -0.257 | 3.26
TAGCCTAGGTCAGATGGGGCCAGTATACGCTATA | 2.71 | 2.98 | 3.65 | -0.279 | 1.62 | 4.6 | 0.386 | 0.0236
TAGCCTTGGTCATGGGCCAGTATACCACGCGAAC | 0.441 | 0.368 | 0.681 | -1.32 | 0.297 | -0.147 | -0.424 | -0.715
ATCTCTAGGTAAAAGTTCAGTGTATCCCGAGGAT | 2.33 | 1.84 | 2.05 | 1.12 | 1.49 | 1.43 | 0.678 | 2.3
CCTAGTTGGTCCGGAGGTCACACACCGGATATGA | 3.85 | 4.35 | 3.68 | 0.525 | 4.56 | 3.62 | 2.86 | 2.79
CGAACTAGGTCCGAACAGGACAGTGAAGGATGAT | -0.462 | -0.22 | 0.235 | 0.44 | -0.527 | 0.105 | -0.912 | -0.155
GCTAGTTGATCAGTAAAAGGTCACACACCGGTCG | 4.9 | 5.1 | 4.68 | 0.532 | 5.54 | 3.45 | 1.59 | 1.8
ACTAGCAGGCCAAGTTTGGGTCACTTAAACAAAG | 2.22 | 2.2 | 1.45 | 0.0842 | 0.809 | 2.58 | 1.22 | 0.22
TCATATAGGTAAATGCTAAGTGAAAGTCCGATCT | 0.0173 | 0.4 | 0.337 | 1.68 | 0.615 | 0.0115 | -0.264 | 0.0364
GCTGGGAGGACAAGGTCAGAGCTTTGTCCGTAGA | 3.21 | 3.33 | 3.55 | 0.766 | 2.49 | 3.31 | 1.8 | 0.796
AGAATGAGGTTACCTAAGATCAGGGAAACGCTTG | 0.84 | 2.05 | 1.65 | 0.932 | 2.66 | 3.93 | 1.05 | 0.305
CCTAGCAGGCCAATCTGGTTCACTCAAGGCTTGA | 0.26 | -0.172 | -0.0939 | 0.398 | -0.304 | 1.38 | -0.212 | 0.42
CTACCAAGGTGAACAAGGTCGTCGATTACTATTC | 2.3 | 2.1 | 1.77 | 1.08 | 2.25 | 3.64 | 1.9 | 1.44
TGATATAGGTAAACAGGTGAAAGTCCGTAAGTTA | 0.629 | 0.44 | 0.407 | -0.121 | 0.613 | 0.68 | 0.366 | 0.301
AGAATGAGGTTATAAAGATCAGGGAATTGCGGTC | 0.868 | 1.15 | 0.986 | 1.35 | 1.92 | 2.14 | 0.473 | 1.01
CTCGAAAGGTCGGTAGAGGTGAGTATACGGATAA | 2.52 | 2.89 | 2.98 | 0.197 | 2.49 | 4.38 | -0.139 | 0.0872
CCTAGCAGGCCAGGGTCACTTAAGCATTTCGCTT | 2.51 | 2.93 | 2.28 | 0.27 | 3.13 | 2.67 | 0.864 | 1.25
CCTTACGGGTCAAGGTTTTAGCACGGGTGGTACG | 3.11 | 4.62 | 4.4 | 0.499 | 5.16 | 2.51 | 0.113 | 0.742
CGTCCAAGGTCAAAGGTCAGAGAAGAGATGACGG | 5.36 | 8.94 | 8.33 | 3.99 | 10.6 | 4.84 | 2.39 | 3.54
